# Data from PubChem BioAssay (NCI).
# Compounds without any hit were thinned out: in the full panel of roughly 79,000, 15% have a hit. A number with no mark means an inactive call. The source made the active and inactive calls. Rule as the data show it: active = growth inhibition above about 70%; inactive = the rest.
# Experiments:
# [1] = NCI Yeast Anticancer Drug Screen. Data for the rad50 strain (AID 155);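 also: 0% = growth of vehicle-only cultures of the same strain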; conditions: S. cerevisiae rad50 strain growth inhibition, active compounds read high
# Procedure, shortened: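 Relative growth inhibition (compound vs vehicle) was measured in yeast with a defined repair-gene alteration.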
# [2] = NCI Yeast Anticancer Drug Screen. Data for the mec2-1 strain (AID 157); conditions: S. cerevisiae mec2-1 strain, active compounds read high
# Procedure, shortened: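 Strain: mec2-1 (DNA repair/cell cycle alteration). Compound exposure, then growth measured; inhibition expressed relative to vehicle.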
# [3] = NCI Yeast Anticancer Drug Screen. Data for the sgs1 mgt1 strain (AID 161);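 also: 0% = growth of cultures given vehicle only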; conditions: S. cerevisiae sgs1 mgt1 strain, active compounds read high
# Procedure, shortened: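 Genetically altered yeast, compound exposure, growth inhibition relative to vehicle.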
# [4] = NCI Yeast Anticancer Drug Screen. Data for the cln2 rad14 strain (AID 165);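 also: 0% = growth equal to vehicle treated cultures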; conditions: S. cerevisiae cln2 rad14 strain, active compounds read high
# Procedure, shortened: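 Compounds are applied to the cln2 rad14 yeast strain, and growth is then compared with that of vehicle-treated cultures to give inhibition.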
# [5] = NCI Yeast Anticancer Drug Screen. Data for the bub3 strain (AID 167); conditions: S. cerevisiae bub3 mutant strain, active compounds read high
# Procedure, shortened: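 Screening used yeast with an engineered genetic alteration affecting cell cycle control. Compound-exposed cultures were compared with vehicle cultures, and reduced growth was taken as inhibition.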
# [6] = NCI Yeast Anticancer Drug Screen. Data for the mlh1 rad18 strain (AID 175); conditions: S. cerevisiae mlh1 rad18 strain growth inhibition, active compounds read high
# Procedure, shortened: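 Read-out is yeast growth inhibition, calculated against vehicle-only controls. The compound was applied to a strain engineered with DNA damage repair alterations.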
# [7] = at 5.0 µM (retest, dose inferred, filed as 0.5)
# [8] = at 50.0 µM (retest, dose inferred, filed as 5.0)
SMILES,"growth inhibition [1, 7]","growth inhibition [1, 8]",growth inhibition ([1]; at 50.0 µM),"growth inhibition [2, 7]","growth inhibition [2, 8]",growth inhibition ([2]; at 50.0 µM),"growth inhibition [3, 7] [%]","growth inhibition [3, 8]",growth inhibition ([3]; at 50.0 µM),"growth inhibition [4, 7]","growth inhibition [4, 8]",growth inhibition ([4]; at 50.0 µM),"growth inhibition [5, 7]","growth inhibition [5, 8]",growth inhibition ([5]; at 50.0 µM),"growth inhibition [6, 7] [%]","growth inhibition [6, 8]",growth inhibition ([6]; at 50.0 µM)
COc1ccc(C(c2c(O)c3ccccc3oc2=O)N2CCOCC2)c(OC)c1 (stereo not drawn),-4%,3%,33.4%,-6%,19%,23.1%,-4,4%,35.6%,3%,-3%,20.3%,-2%,0%,69.2%,-7,-3%,43.4%
N=C1C=CC(=C(c2ccc(N)cc2)c2ccc(N)cc2)C=C1,-2%,99% (active),98.8% (active),24%,98% (active),98.5% (active),8,97% (active),97.8% (active),-15%,93% (active),96.8% (active),12%,98% (active),98.3% (active),-4,97% (active),97.4% (active)
c1ccc(CC(Nc2cccnc2)c2ccccc2)cc1 (stereo not drawn),6%,56%,74.5% (active),-13%,24%,22.6%,-2,74% (active),74.1% (active),-1%,28%,21.9%,24%,40%,56.1%,1,60%,75.3% (active)
O=C(/C=C\c1ccc(Cl)c(Cl)c1)c1cccs1,13%,-9%,58.9%,-2%,4%,64.4%,4,-25%,92.2% (active),-6%,-3%,51.6%,-4%,11%,89.7% (active),-3,6%,85.5% (active)
CCCC(C1=C(O)CC(C)CC1=O)C1=C(O)CC(C)CC1=O (stereo not drawn),-6%,-2%,-8.7%,-5%,-4%,0.4%,-4,8%,-5.6%,-34%,23%,-24.4%,-6%,19%,-7.2%,4,28%,0.45%
COC1=CC(=O)c2c(ccc3ncnc(N)c23)C1=O,20%,73% (active),22%,15%,15%,3.35%,14,28%,-6%,18%,32%,24.9%,19%,-11%,17.5%,13,59%,-4.3%
CCCCCCCCCCCC(=O)OC/C=C/COC(=O)c1ccccc1,2%,23%,36%,-3%,31%,-5.05%,1,69%,38.5%,0%,20%,69.3%,-5%,46%,44%,-7,46%,5.35%
CCC[CH2][Sn]([CH2]CCC)([O]C(=O)C(OC)c1ccccc1)[O]C(=O)C(OC)c1ccccc1 (stereo not drawn),44%,97% (active),89% (active),40%,96% (active),88.3% (active),44,96% (active),84% (active),36%,96% (active),88.8% (active),77% (active),98% (active),92% (active),57,98% (active),88.3% (active)
Nc1c(-c2ccc(C3=NCCN3)cc2)[nH]c2cc(C3=NCCN3)ccc12,2%,89% (active),32.3%,1%,89% (active),-29%,14,92% (active),69.9%,13%,83% (active),49.5%,22%,94% (active),74.1% (active),3,90% (active),-46.2%
O=C(/C=C/c1ccccc1)CCN1CCOCC1,21%,99% (active),91.3% (active),26%,99% (active),85.3% (active),22,100% (active),86.5% (active),0%,84% (active),88.7% (active),35%,100% (active),88.8% (active),32,99% (active),84.7% (active)
[Pt].c1ccc([PH+](CC[PH+](CC[PH+](c2ccccc2)c2ccccc2)CC[PH+](c2ccccc2)c2ccccc2)c2ccccc2)cc1,54%,96% (active),89.8% (active),97% (active),98% (active),90.7% (active),28,97% (active),91.7% (active),27%,97% (active),89.3% (active),93% (active),97% (active),89.8% (active),68,97% (active),88.7% (active)
c1ccc2sc(SSN3CCOCC3)nc2c1,78% (active),99% (active),94.4% (active),28%,98% (active),89.2% (active),18,99% (active),66.8%,76% (active),97% (active),96.3% (active),64%,98% (active),86.4% (active),34,99% (active),94% (active)
CC(=O)Oc1ccc(-c2ccc(Br)cc2)cc1,-1%,92% (active),89.2% (active),-3%,91% (active),97.9% (active),-2,89% (active),96.4% (active),-11%,93% (active),97.8% (active),20%,94% (active),97.6% (active),-7,94% (active),98% (active)
CCN(CC)CCCNc1c2c(Cl)cc(Cl)cc2nc2nc(=O)[nH]c(C)c12,9%,12%,8.75%,8%,16%,0.9%,-28,6%,8.8%,-13%,4%,39%,-19%,8%,34.5%,7,17%,42.2%
O=c1ccc2nc3ccccc3sc-2c1,-13%,98% (active),95.4% (active),22%,98% (active),8.1%,5,98% (active),76.8% (active),-6%,98% (active),49.8%,7%,98% (active),92.1% (active),4,98% (active),95.5% (active)
CC1(C)CC(=O)C(CSC(=O)c2ccccc2)=C(O)C1,-1%,17%,-13.9%,-2%,-1%,-5.45%,-4,-3%,3.05%,-2%,-11%,45.6%,-2%,-2%,-27.6%,-7,15%,-6.2%
Cc1cc(SCC(=O)c2ccccc2)cc(C)[o+]1,-4%,82% (active),92% (active),-5%,80% (active),95.6% (active),-7,44%,56.4%,-6%,1%,17.6%,0%,86% (active),97.9% (active),1,69%,95.4% (active)
CN(C)[C@H]1CC[C@H]2[C@@H]3CCC4C[C@@H](NC(=O)NC(Cc5ccccc5)c5nccs5)CC[C@]4(C)[C@H]3CC[C@]12C (stereo partly drawn),4%,4%,67.5%,-16%,-16%,63.9%,-11,-11%,63.5%,-16%,-16%,47.9%,-17%,-17%,65.9%,-21,-21%,59%
CN(C)CCOC1OCN(C)CC1(C)C (stereo not drawn),0%,-12%,4.55%,0%,-7%,7.2%,-1,-8%,-0.9%,1%,-15%,36.1%,-2%,-3%,-3.75%,2,-12%,-1.05%
COC(=O)C1(NC(=O)C(CC(=O)OCc2ccccc2)NC(=O)OCc2ccccc2)CCCCCC1 (stereo not drawn),3%,30%,63%,-1%,41%,8.9%,-12,25%,50.3%,-2%,47%,71.5% (active),-22%,66%,56.8%,-3,64%,59.1%
Nc1nnc(Cc2ccc(Br)cc2)o1,-8%,0%,21.3%,1%,-6%,13.9%,-3,12%,24.3%,10%,-2%,71.5% (active),4%,6%,-13.8%,-12,4%,58.3%
O=C(CN1CCCCC1)CC(O)(C(F)(F)F)C(F)(F)F,29%,39%,5.85%,20%,33%,8.45%,10,20%,6.25%,2%,50%,15.6%,11%,23%,7.5%,31,34%,77.3% (active)
CCCCCC(C1SC(=S)NC1=O)C1SC(=S)NC1=O (stereo not drawn),1%,-3%,96.8% (active),2%,1%,93.2% (active),5,6%,95% (active),-1%,-1%,83% (active),0%,0%,97.6% (active),0,3%,81.8% (active)
S=C(N/N=C(/c1ccccc1)c1ccccn1)Nc1ccccc1,2%,90% (active),84.3% (active),14%,95% (active),73.5% (active),20,95% (active),85.3% (active),-9%,94% (active),60.4%,2%,93% (active),76.2% (active),13,94% (active),90% (active)
COc1ccccc1Nc1nc(SC)ncc1SC,-4%,91% (active),95.1% (active),-12%,75% (active),96.4% (active),-5,69%,94% (active),-8%,30%,41.9%,1%,93% (active),98% (active),-6,82% (active),92.2% (active)
c1ccc(N=Nc2ccc3ccccc3c2)cc1,5%,9%,16.1%,16%,10%,11.8%,6,6%,3.65%,1%,4%,-5.6%,3%,17%,83% (active),8,10%,21.8%
